# DRD3 antagonist – blocks the human D3 dopamine receptor. D3R cells, DiscoveRx beta-arrestin luminescence, antagonist mode; hits give low values. max response, negative = inhibition, %. 360,000 tested, 2.5% active. AID 652054; in the data active = max response below about -50%; inconclusive = no clear call, values can overlap the other calls; note: % is set by controls: 0 for no effect and ±100 for the full control effect
# Target sequence (P35462 whole entry, looked up): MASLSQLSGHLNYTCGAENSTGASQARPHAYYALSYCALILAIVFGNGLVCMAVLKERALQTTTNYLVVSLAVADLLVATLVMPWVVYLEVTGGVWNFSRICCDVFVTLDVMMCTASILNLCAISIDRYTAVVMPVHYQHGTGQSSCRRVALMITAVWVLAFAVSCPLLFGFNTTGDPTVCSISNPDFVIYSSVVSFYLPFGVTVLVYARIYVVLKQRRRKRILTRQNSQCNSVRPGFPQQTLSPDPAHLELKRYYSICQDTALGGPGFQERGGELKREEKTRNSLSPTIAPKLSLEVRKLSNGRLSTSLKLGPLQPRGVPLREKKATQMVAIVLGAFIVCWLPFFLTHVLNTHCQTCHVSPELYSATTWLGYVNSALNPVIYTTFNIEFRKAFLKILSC
#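 Cells expressing the human receptor were seeded at 1500 cells/well, incubated overnight at 37 degrees C in 5% CO2, then exposed to library compounds with dopamine controls for 90 minutes at 37 degrees C before luminescent detection.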
# IL1B secr inh – inflammasome signaling inhibition, IL-1 beta readout; THP-1 LPS/ATP IL-1B secretion, AlphaLISA, 16 h; hits give low values; activity change, % at 57.5 µM; 360,000 tested, 4.7% active; in the data active = activity change below about -50%; inconclusive = mostly about -30% to -49%; note: % is set by controls: 0 for no effect and ±100 for the full control effect
#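 THP-1 cells pretreated 1 hr with compounds (up to 57.5 uM final), then stimulated with LPS (250 ng/mL final) plus ATP (1.25 mM final); secreted IL-1B measured by AlphaLISA after 16 hr, decreased signal indicating inhibition.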
# TDP1 cell CPT – DT40-hTDP1 cell growth loss with CPT | chicken DT40 Tdp1-/-;hTDP1 cells + 20 nM CPT, ATP luminescence, 48 h | Potency, µM (titrated, usually from 46.2 µM), inactives show at the highest dose activity change, negative = growth inhibition, hits mostly inhibitors | 420,000 tested, 12% active | AID 686979; note: potency is the fitted concentration of half-maximal effect; % is set by controls: 0 for no effect and ±100 for the full control effect; nearly all actives have a fitted effect of over 55% in size
#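 Cell growth measured by CellTiter-Glo luminescence after a minimum 48 h, 37 C compound exposure with 20 nM CPT in Tdp1-knockout DT40 cells stably expressing hTDP1, seeded 400/well; qHTS titration format.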
# DT40 TDP1 no CPT – qHTS for Inhibitors of human tyrosyl-DNA phosphodiesterase 1 (TDP1): qHTS in cells in absence of CPT. DT40 Tdp1-/- hTDP1 cells, no CPT, ATP luminescence, 48 h. Potency, µM (titrated, usually from 46.2 µM), without a hit: at the top dose activity change, negative = growth inhibition, actives largely listed as inhibitors. 420,000 tested, 15% active. AID 686978, 2013; note: potency is the fitted concentration of half-maximal effect; % is set by controls: 0 for no effect and ±100 for the full control effect; nearly all actives have a fitted effect of over 55% in size
#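 Camptothecin absent (DMSO only). Human TDP1-complemented DT40 knockout cells, 400 cells/well, 37 °C for minimum 48 hr; ATP measured via CellTiter-Glo, 30 min dark incubation, luminescence.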
# ClpP mod – qHTS Assay for Activators of ClpP | ATP-dependent Clp protease proteolytic subunit (Bacillus subtilis (strain 168)), P80244 | purified B. subtilis ClpP, FRET peptide cleavage, 20 min | Potency, µM (series often up to 57.5 µM), inactives show at the top dose activity change, negative = active | 340,000 tested, 1.9% active | AID 651965, 2013; active = well fitted falling curve with a large enough effect; inconclusive = small, poorly fitted or top-dose-only effect; inactive = no such curve, though single readings can be large or run the other way; note: potency is the fitted concentration of half-maximal effect; the source files actives as falling curves though it sought activators and does not explain the sign; nearly all actives have a fitted effect of over 65% in size
# Target sequence (P80244 whole entry, looked up): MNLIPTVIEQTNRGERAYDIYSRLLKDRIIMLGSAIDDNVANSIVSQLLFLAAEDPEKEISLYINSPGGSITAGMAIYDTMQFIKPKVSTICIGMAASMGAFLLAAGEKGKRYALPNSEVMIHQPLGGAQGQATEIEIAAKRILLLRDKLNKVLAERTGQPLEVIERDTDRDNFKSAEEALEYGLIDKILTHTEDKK
#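 Buffer: 100 mM Tris/HCl pH8, 100 mM KCl, 0.05% low protease BSA, 2.5% glycerol, 0.01% Tween-20. ClpP 10 microg/mL final; 20 min RT; delta FRET normalized to ADEP and DMSO controls.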
# DRD3 agonist – D3 dopamine receptor (human) agonism; 410,000 tested, 0.58% active; P35462; AID 652048; max activation, %; D3R DiscoveRx beta-arrestin cells, luminescence, 90 min; in the data active = max activation above about 30%; note: 0% is about no effect
#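 Agonist-mode cell screen: cells plated at 1500/well and incubated overnight at 37 °C, then exposed to library compounds for 90 min at 37 °C. Detection reagent was added for 30–60 min at room temperature, and luminescence was read.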
# The depositor's hits bear a star; ? = inconclusive; nt = not tested or not shown; [ ] = another dose, or the depositor's remark. Most compounds without a hit are left out; they make up all but 21% or so of the library. Unless noted, calls come from the whole dose curve; as a rule, active = well fitted inhibition curve with a large enough effect; inconclusive = small, poorly fitted or top-dose-only effect; inactive = flat fitted curve, though single readings scatter.
SMILES,DRD3 antagonist,IL1B secr inh,TDP1 cell CPT,DT40 TDP1 no CPT,ClpP mod,DRD3 agonist
N#C/C(=C\c1ccccc1C(F)(F)F)C(=O)Nc1ccccc1,0,-70*,-26%,-12%,1%,-12
COc1ccc(CNC(=O)CCc2c(C)c3cc4c(C)c(C)oc4cc3oc2=O)cc1,nt,nt,?,?,?,5
CCn1c2ccccc2c2cc(NC(=O)c3ccccc3[N+](=O)[O-])ccc21,-19,41,21µM*,23µM*,0%,-5
Cc1nc(C)c(-c2ccc(SCc3cccc(F)c3)nn2)s1,3,-10,-18%,-8%,-1%,-3
COc1ccc(NS(=O)(=O)c2cc(NC(=O)c3cnc(C)cn3)ccc2N2CCCC2)cc1,1,-1,-24%,?,-14%,15
O=C(Nc1ccc(S(=O)(=O)N2CCCCC2)cc1)c1ccc(Cl)nc1,-4,-21,18µM*,6.5µM*,1%,-12
COc1cc(NC(=O)c2cn(C3CCCC3)c(=O)c3c2c2ccccc2n3C)cc(OC)c1OC,nt,nt,?,18µM*,?,9
Cc1ccc(Cl)cc1N1CCN(S(=O)(=O)c2cccc(S(=O)(=O)N3CCCC3)c2)CC1,?,5,?,?,-2%,-4
Cc1cnc(CNc2nc(-c3cccc(NS(C)(=O)=O)c3)nc3ccccc23)cn1,nt,nt,-1%,-8%,nt,nt
COc1ccc(C2=CC(=O)C[C@H](CN3C(=O)c4ccccc4C3=O)N(C(=O)OC(C)(C)C)O2)cc1,48,14,?,?,-12%,6
CNC(=S)N/N=C/c1cn(CCOc2ccc(OC)cc2)c2ccccc12,-10,-22,8.2µM*,7.3µM*,-1%,3
O=C(CN1CCC(n2nnc3ccccc32)CC1)Nc1ccc2c(c1)CCC2,-65*,-11,?,?,1%,-7
c1ccc(Cn2ncc3c(N4CCN(C(c5ccccc5)c5ccccc5)CC4)ncnc32)cc1,-16,-1,18µM*,21µM*,0%,-4
CCC(C)NC(=O)c1ccc2c(Cl)c3c(nc2c1)CCC3 (stereo unspecified),12,?,-17%,-18%,2%,5
O=C(CN1CCN(S(=O)(=O)c2cccc(Br)c2)CC1)N1CCCCC1,-10,21,-25%,-21%,1%,3
Cc1cnc(-n2ncc(C(=O)N(C)CC3COCCO3)c2C2CC2)nc1-c1cccs1 (stereo unspecified),nt,nt,-15%[9.04 µM],-7%,nt,nt
Clc1cccc(CN2CCCCCC2)c1Cl,-25,1,-16%,?,-1%,-13
CCOC(=O)C1CCCN(C(=O)c2ccccc2NC(=O)c2nsc3ccccc23)C1 (stereo unspecified),nt,nt,16µM*,?,-1%,-8
Cc1cc(N/N=C/c2c[nH]c3ccccc23)c2ccccc2n1,-8,12,4%,-19%,nt,-9
Cn1c(=O)c2nc3ccccc3nc2n(C)c1=O,-16,31,-1%,22%,-30%,-5
O=C(COC(=O)/C=C/c1ccc(Cl)cc1)Nc1cccc(S(=O)(=O)NC2=NCCCCC2)c1,-3,-9,?,-30%,-2%,6
COc1cc(/C=N/N=C2/NC(=O)C(c3ccccc3)S2)ccc1O (stereo unspecified),-2,-12,4%,0%,-11%,7
NS(=O)(=O)c1cccc(NS(=O)(=O)c2ccc3ccccc3c2)c1,1,29,-7%,-11%,-1%,0
COc1ccc(SC[C@H](C)CN2CC[C@H](NC(=O)OCc3ccccc3)CCC2=O)cc1,20,28,?,23µM*,-4%,15
C[C@@]12C(=O)N(c3cccc(F)c3)C(=O)N1[C@@H]1c3ccccc3OC[C@@H]1[C@H]2c1ccccc1,44,-8,?,15µM*,2%,6
SMILES,DRD3 antagonist,IL1B secr inh,TDP1 cell CPT,DT40 TDP1 no CPT,ClpP mod,DRD3 agonist
CCOc1ccc(NC(=O)CSc2nc(-c3cccs3)cc(C(F)(F)F)c2C#N)cc1,nt,nt,-7%,-2%,-3%,8
CCOC(=O)/C=C/C(=O)Nc1ccc(S(=O)(=O)Nc2c(C)cc(C)cc2C)cc1,?,-72*,7.3µM*,16µM*,-1%,1
N#CCCn1c(=O)c(-c2cccs2)nc2cnc(N3CCNCC3)nc21,nt,nt,?,3.7µM*,nt,nt
COc1ccc(CCNc2nc3c(c(=O)n(C)c(=O)n3C)n2Cc2ccccc2Cl)cc1OC,nt,nt,13µM*,7.3µM*,1%,2
COC(=O)C1=NN(C(=O)c2ccccc2)C(C)(O)C1 (stereo unspecified),-16,1,?,23µM*,-1%,-6
COc1cccc(-c2sc3cc(OC)c(OC)cc3c2-c2ccc(OCCN3CCCCC3)cc2)c1,11,-11,18µM*,13µM*,28µM*,-46
CC1CCN(S(=O)(=O)c2ccc3c(c2)N(CC(=O)Nc2ccc(F)c(Cl)c2)C(=O)CO3)CC1,nt,nt,23µM*,15µM*,1%,2
CN(C)S(=O)(=O)c1ccc(N2CCN(S(=O)(=O)c3ccc(F)cc3)CC2)c(Cl)c1,12,-25,18µM*,18µM*,0%,14
CC(C)C[C@@H](CSc1ccc(Br)cc1)N1CCN(CC(C)C)CCC1=O,-50*,?,23µM*,16µM*,0%,-43
COC(=O)c1cc(Cl)ccc1NC(=O)CSc1ncc(S(=O)(=O)c2ccc(Br)cc2)c(=O)[nH]1,nt,nt,7%,-3%,-7%,1
COc1ccc(C2CC(=O)c3c(O)cc(O[C@H]4OC(COC5OC(C)C(O)C(O)[C@@H]5O)C(O)C(O)C4O)cc3O2)cc1O (stereo partly specified),nt,nt,15%,1%,nt,nt
